Laboratory results as given in PubChem BioAssay (NCATS).
Results filed as inconclusive are left out. Active and inactive are the calls of the source. Unless noted, calls come from the whole dose curve; as a rule, active = well fitted curve in either direction with a large enough effect (not every such curve was filed as active); inconclusive = small, poorly fitted or top-dose-only effect, or another doubt; inactive = flat fitted curve, though single readings scatter.

Assays:
[1] = target: Lysosomal acid glucosylceramidase (Homo sapiens) (UniProt P04062); experiment: Glucocerebrosidase-p2 (AID 348; in the data active = potency below about 10 µM; note: potency is the fitted concentration of half-maximal effect); conditions: purified GBA, blue fluorogenic substrate, 40 min
Procedure, shortened: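 Compounds titrated from 0.6 nM upwards against 0.2 nM enzyme in pH 5.9 citric acid/KH2PO4, taurocholate, tween-20; blue fluorogenic substrate 80 uM, 40 min room temperature, stopped and read Ex 365/Em 440 for AC50.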

[2] = AP1 Signaling Pathway (AID 357); conditions: ME-180 AP-1-bla reporter, EGF-induced, beta-lactamase ratio, 5 h; at 7.69 µM (top of the series) unless noted;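 note: ME-180 reporter cells stimulated with EGF at its EC50 level; % is set by controls: 0 for no effect and ±100 for the full control effect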
Procedure, shortened: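 AP-1-bla ME-180 cells, Opti-MEM + 0.5% dialyzed FBS, plated overnight 37 °C. Cpd titration + EC50 EGF, 5 h 37 °C. CCF4 2.5 h RT; ex 405, em 460/530 ratio → %activity, AC50.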

[3] = target: Cytochrome P450 1A2 (Homo sapiens) (UniProt P05177); experiment: p450-cyp1a2 (AID 410; calls by dose curve;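 note: -100% = full effect of reference inhibitor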); conditions: recombinant CYP1A2, luciferin-ME demethylation, luminescence; series mostly up to 11.4 µM
Procedure, shortened: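 Human CYP1A2 (20nM) demethylated Luciferin-ME at its Km (100uM) in 100mM KPO4. After 10 min compound preincubation, NADPH regeneration ran the reaction 60 min at room temperature. Luciferin was read by luminescence, normalized to 57 uM furafylline.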

[4] = NFAT Signaling Pathway (AID 444); conditions: Jurkat NFAT-bla M1, carbachol, beta-lactamase ratio, 5 h; at 7.69 µM (top of the series) unless noted;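 note: carbachol stimulus at about its EC50 of 1 µM final; % is set by controls: 0 for no effect and ±100 for the full control effect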
Procedure, shortened: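 Jurkat cells with NFAT-driven β-lactamase reporter and co-expressed M1 receptor, stimulated with carbachol (final 1 uM, ~EC50), compound titration, 5 h at 37 °C. CCF4 loaded 1 h at RT; 460/530 nm ratio gave %activity and AC50.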

[5] = target: Glucocorticoid receptor (Homo sapiens) (UniProt P04150); experiment: GR-GFP Redistribution (AID 450;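 active = compounds whose dose series gives a full or clear partial fitted curve of increased nuclear translocation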; note: potency is the fitted concentration of half-maximal effect); conditions: U2OS GR-GFP nuclear translocation, laser cytometry, 2 h
[6] = target: Glucocorticoid receptor (Homo sapiens) (UniProt P04150); experiment: GR-EFC Redistribution (AID 451; calls by dose curve; note: potency is the fitted concentration of half-maximal effect); conditions: CHO-K1 GR-EFC translocation, beta-gal luminescence, 2 h
Procedure, shortened: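 CHO-K1 cells expressing nuclear EA and GR-ED fragments of b-gal; compounds titrated up to 46 uM final, 2 h at 37 C. GR nuclear translocation read as complemented b-gal luminescence after 1 h RT detection.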

[7] = target: Mitogen-activated protein kinase 10 (Mus musculus) (UniProt Q61831); experiment: JNK3 AlphaScreen Assay (AID 530); conditions: JNK3 lysate, c-Jun phosphorylation; series mostly up to 11.4 µM;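 note: kinase came from lysate of stimulated human HepG2 cells; signal reports phosphorylation of biotinylated GST-cJun 1-79 at Ser73 with 10 µM ATP; % is set by controls: 0 for no effect and ±100 for the full control effect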
Procedure, shortened: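 qHTS format: compounds tested as titrations against IL-1beta/TNF-alpha-activated HepG2 lysate JNK3 with biotin-GST-cJun substrate and 10 uM ATP at room temperature. Loss of anti-phospho-cJun AlphaScreen signal indicates inhibition.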

[8] = target: 3',5'-cyclic-AMP phosphodiesterase 4B (Homo sapiens) (UniProt Q07343); experiment: qHTS Assay for Inhibitors of PDE-IV (AID 607; active = well fitted activation curve with a large enough effect in the main read-out, with a control signal flat, not every such curve was filed as active; note: % of control where 0% means no effect); conditions: HEK293 ACTOne CNG channel cells, membrane potential fluorescence; series mostly up to 22.9 µM
Procedure, shortened: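 Cell-based read-out of cAMP via a modified cyclic nucleotide-gated channel and membrane potential dye (535/590 nm) in HEK293 cells expressing PDE4 endogenously. Compounds tested up to 22.9 uM final; 100 uM RO 20-1724 reference.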

[9] = qHTS Assay for Identification of Small Molecule Agonists for Hypoxia Response Element Signaling Pathway (AID 914; active = well fitted activation curve with a large enough effect in the signal ratio, with a control signal flat, not every such curve was filed as active; the % refers to the signal ratio; note: % of control where 0% means no effect); conditions: ME-180 (cervical carcinoma) HRE-bla reporter, beta-lactamase ratio, CoCl2, 17 h; activation: stronger effect = higher value
Procedure, shortened: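 HRE-bla ME-180 cells with beta-lactamase reporter under hypoxia response element, compounds with EC50 CoCl2 for 17 hours at 37 C. CCF4 substrate, 460nm/530nm emission ratio gave %Activity; AC50 from titration series.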

Chain of Glucocorticoid receptor (Homo sapiens) (P04150 whole entry, looked up, the tested form may be a part): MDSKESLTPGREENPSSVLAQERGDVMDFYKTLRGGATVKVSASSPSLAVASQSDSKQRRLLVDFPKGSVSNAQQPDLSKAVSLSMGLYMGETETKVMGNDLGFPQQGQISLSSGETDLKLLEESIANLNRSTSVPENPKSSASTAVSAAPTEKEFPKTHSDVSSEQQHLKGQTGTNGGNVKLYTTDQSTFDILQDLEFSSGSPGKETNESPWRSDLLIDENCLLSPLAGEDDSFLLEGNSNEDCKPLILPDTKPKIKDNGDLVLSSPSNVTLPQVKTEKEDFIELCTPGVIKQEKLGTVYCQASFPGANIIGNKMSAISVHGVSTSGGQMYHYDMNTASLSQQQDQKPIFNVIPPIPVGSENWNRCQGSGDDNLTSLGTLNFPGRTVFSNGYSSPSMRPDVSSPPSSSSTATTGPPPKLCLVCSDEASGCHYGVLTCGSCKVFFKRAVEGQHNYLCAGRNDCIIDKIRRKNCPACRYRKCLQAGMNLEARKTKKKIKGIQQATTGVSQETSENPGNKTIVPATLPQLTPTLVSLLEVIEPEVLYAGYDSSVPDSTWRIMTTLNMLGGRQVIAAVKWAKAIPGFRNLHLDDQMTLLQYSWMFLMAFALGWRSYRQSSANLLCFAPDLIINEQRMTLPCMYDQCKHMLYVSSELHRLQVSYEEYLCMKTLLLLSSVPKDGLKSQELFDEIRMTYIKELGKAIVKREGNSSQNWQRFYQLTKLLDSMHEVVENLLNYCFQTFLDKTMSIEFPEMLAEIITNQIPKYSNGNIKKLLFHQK
Chain of 3',5'-cyclic-AMP phosphodiesterase 4B (Homo sapiens) (Q07343 whole entry, looked up): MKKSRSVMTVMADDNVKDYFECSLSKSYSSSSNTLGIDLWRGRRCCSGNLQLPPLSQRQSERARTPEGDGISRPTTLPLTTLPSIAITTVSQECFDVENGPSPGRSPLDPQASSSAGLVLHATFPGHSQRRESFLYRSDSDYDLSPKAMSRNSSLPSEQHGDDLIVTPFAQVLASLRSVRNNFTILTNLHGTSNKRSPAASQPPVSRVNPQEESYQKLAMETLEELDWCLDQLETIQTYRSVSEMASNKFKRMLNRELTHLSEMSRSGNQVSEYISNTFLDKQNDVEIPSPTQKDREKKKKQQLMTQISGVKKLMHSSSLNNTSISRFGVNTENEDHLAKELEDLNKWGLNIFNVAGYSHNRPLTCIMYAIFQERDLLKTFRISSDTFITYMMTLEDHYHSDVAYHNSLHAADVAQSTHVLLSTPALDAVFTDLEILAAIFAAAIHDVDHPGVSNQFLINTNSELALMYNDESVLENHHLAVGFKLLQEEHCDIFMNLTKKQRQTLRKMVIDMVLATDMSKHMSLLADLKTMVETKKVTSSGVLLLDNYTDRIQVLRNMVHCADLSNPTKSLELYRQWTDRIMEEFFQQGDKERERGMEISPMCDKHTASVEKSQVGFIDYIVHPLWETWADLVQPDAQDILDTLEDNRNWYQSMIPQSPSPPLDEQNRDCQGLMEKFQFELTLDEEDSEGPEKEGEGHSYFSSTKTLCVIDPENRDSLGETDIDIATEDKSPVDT
Chain of Lysosomal acid glucosylceramidase (Homo sapiens) (P04062 whole entry, looked up): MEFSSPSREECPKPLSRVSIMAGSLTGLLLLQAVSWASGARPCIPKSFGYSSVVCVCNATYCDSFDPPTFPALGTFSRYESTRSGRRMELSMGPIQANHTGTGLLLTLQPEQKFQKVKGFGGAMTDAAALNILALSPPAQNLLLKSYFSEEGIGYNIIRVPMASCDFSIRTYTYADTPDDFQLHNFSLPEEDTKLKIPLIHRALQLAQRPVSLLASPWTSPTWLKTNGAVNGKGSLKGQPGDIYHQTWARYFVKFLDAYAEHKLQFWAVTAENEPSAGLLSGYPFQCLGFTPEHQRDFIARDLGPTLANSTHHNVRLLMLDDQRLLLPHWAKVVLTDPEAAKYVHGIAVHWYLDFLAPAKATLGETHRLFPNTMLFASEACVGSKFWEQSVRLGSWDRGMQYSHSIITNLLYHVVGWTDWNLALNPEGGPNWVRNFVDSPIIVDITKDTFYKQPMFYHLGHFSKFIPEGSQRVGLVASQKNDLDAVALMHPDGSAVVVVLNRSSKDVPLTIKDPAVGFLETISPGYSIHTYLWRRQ
Chain of Cytochrome P450 1A2 (Homo sapiens) (P05177 whole entry, looked up): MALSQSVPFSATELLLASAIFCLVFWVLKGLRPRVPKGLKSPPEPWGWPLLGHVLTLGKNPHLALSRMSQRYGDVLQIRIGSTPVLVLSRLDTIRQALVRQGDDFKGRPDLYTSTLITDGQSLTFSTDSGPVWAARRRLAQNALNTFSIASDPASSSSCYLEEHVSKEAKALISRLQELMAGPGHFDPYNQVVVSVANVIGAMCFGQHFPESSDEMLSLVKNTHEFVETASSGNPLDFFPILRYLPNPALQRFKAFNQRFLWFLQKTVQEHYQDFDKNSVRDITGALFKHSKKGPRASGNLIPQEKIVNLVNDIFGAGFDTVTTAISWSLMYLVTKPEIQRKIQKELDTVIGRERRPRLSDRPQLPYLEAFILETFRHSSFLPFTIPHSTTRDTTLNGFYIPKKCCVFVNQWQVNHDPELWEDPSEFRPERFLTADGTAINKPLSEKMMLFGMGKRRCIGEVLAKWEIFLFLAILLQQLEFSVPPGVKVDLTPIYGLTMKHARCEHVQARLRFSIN

FC(F)(F)c1nc(SCc2ccc(Cl)cc2)n[nH]1
inactive: Potency [1] > 11.4 µM | activity change, negative = inhibition [2] 1.59% | activity change, negative = inhibition [3] -18.8% [at 2.29 µM] | activity change, negative = inhibition [4] -9.79% | Potency [5] > 46 µM | Potency [6] > 9.22 µM | Potency [7] | Potency [8] | activation [9] 8.01%
